Compound activity: PubChem, The Scripps Research Institute Molecular Screening Center
The list is not random: actives were taken first. Their share in the collection is about 3.4%.
GPR151 ag = human GPR151 activation. activation, % at 11.2 µM. AID 1508602. 650,000 tested, 1% active. Q8TDV0. PathHunter beta-arrestin GPR151 cells, luminescence; in the data active means activation above about 4.9%
Target sequence (Q8TDV0 whole entry, looked up): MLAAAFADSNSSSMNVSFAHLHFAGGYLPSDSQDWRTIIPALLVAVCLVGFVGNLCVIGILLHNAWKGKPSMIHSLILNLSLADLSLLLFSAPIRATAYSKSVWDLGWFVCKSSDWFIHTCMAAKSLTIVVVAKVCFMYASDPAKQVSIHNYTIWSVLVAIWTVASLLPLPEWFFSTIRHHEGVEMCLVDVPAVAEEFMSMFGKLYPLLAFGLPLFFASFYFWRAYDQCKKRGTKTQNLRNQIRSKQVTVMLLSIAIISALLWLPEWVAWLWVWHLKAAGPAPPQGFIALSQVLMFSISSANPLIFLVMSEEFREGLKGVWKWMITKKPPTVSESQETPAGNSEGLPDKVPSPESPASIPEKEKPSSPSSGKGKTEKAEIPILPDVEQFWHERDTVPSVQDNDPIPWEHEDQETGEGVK
FBW7 act = human FBW7 E3 ligase activation, primary screen; Q969H0; AlphaScreen FBW7–phospho-cyclin E peptide binding, activator screen; normalized activity (activation), % at 26.1 µM; 650,000 tested, 0.13% active; AID 1259310; in the data active means normalized activity above about 1.9%;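 further: purified mutant Fbw7 with reduced substrate affinity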
TEAD-YAP inh = TEAD-YAP interaction inhibition. HEK-TIYL cells, TEAD-Gal4/YAP UAS-luciferase luminescence. inhibition, % at 9.12 µM. 640,000 tested, 1.4% active. AID 1259422; in the data active means inhibition above about 32%
MITF inh = inhibitors of human MITF. AlphaScreen MITF homodimerization, bead proximity signal. 650,000 tested, 0.91% active. O75030. inhibition, % at 2.6 µM; in the data active means inhibition above about 50%
Of the large screens only hits and unclear results are named; the others gave an inactive call.

CCCNC(=O)c1cc(N2CCN(Cc3ccc4c(c3)OCO4)CC2)nc2ccccc12	none
CN1CCN(c2ncn(-c3ccc(Nc4ncc(F)c(-c5cccc(N6CCOCC6)c5)n4)cc3)n2)CC1	TEAD-YAP inh 62
CCNc1cc(N2CCC3(CC2)OCCO3)c2noc3c2c1C(=O)c1ccccc1-3	TEAD-YAP inh 39
CN1C(=O)[C@H]2CN(C(=O)c3ccc(Cl)cc3)CCN2C(=O)[C@@H]1CO	none
CC(=O)Nc1ccccc1Nc1cc(Nc2ccc3c(c2)CC(=O)N3)ncc1C(F)(F)F	TEAD-YAP inh 41
Cc1ccc2nc(C)c(C(=O)NC(C)C)n2c1	FBW7 act 1.9
CC1(C)C(c2ccc(F)cc2)=[N+]([O-])C2(CCCCC2=O)N1O (centres undefined)	none
COC(=O)c1[nH]c2c(c1C)C(=O)CC(c1ccc(C)cc1)C2 (centres undefined)	none
CN1CCN(c2ccnc3c(-c4ccccc4Oc4ccccc4)cnn23)CC1	none
O=C(C1CC1)N1CCc2cc(Br)cc(S(=O)(=O)Nc3cccc(F)c3)c21	TEAD-YAP inh 42
c1ccc2c(c1)nc1n(CCN3CCCCC3)cnn21	FBW7 act 2.1
COc1ccc2c(c1)C(C)=CC(C)(C)N2C(=O)CCl	TEAD-YAP inh 35
O=C1CSc2ccc(C(=O)N3CCN(c4cccc(C(F)(F)F)c4)CC3)cc2N1	TEAD-YAP inh 52.3
CC(=O)Nc1ccc(NC(=O)C2CC=CCC2C(=O)O)cc1 (centres undefined)	none
CC[C@H](Cn1nnc2ccccc2c1=O)NC(=O)Cc1ccc(OC)cc1	none
O=C(CCCC(=O)N(CC(=O)NC1CCCC1)C1CCCCC1)Nc1ccccn1	none
O=C(Oc1cc(O)cc2c1C[C@@H](OC(=O)c1cc(O)c(O)c(O)c1)[C@@H](c1cc(O)c(O)c(O)c1)O2)c1cc(O)c(O)c(O)c1	MITF inh 62
Cc1c(Br)c(-c2n[nH]c(=S)n2CC(C)C)nn1C	none
CCOC(=O)c1c(-c2ccc(OC)cc2)csc1NC(=O)CSc1ncn[nH]1	TEAD-YAP inh 34.5
C=CS(=O)(=O)c1ccc(C(C)(C)C)cc1	TEAD-YAP inh 68
COc1cccc2c1OC1(CCN(C(=O)c3ccoc3)CC1)OC2	none
COc1ccc(Nc2nccc(-c3cncc(N4CCOCC4)c3)n2)cc1	TEAD-YAP inh 61
O=C1CSc2ccc(C(=O)N3CCN(c4cccc(Cl)c4)CC3)cc2N1	TEAD-YAP inh 56.1
Cc1c(NC(=O)CSc2ccccc2)c(=O)n(-c2ccccc2)n1C	none
COc1cccc(NC(=O)C2C3C=CC4(O3)C2C(=O)N(Cc2cccnc2)C4C(=O)NC2CCCCC2C)c1 (centres undefined)	none
CCN(CC)CCNC(=O)c1nc(-c2cccnc2)no1	none
CC(=O)c1ccc(N2CCN(C(=O)c3cccn4c(=O)c5ccccc5nc34)CC2)cc1	none
N#Cc1nc(-c2ccccc2)oc1NCCCn1ccnc1	none
Cn1cc(-c2ccc3cnc(Nc4ccc(-n5cnc(N6CCOCC6)n5)cc4)nc3c2C2CC2)cn1	TEAD-YAP inh 81
CCOc1ccc(C(=O)COC(=O)c2ccccc2[N+](=O)[O-])cc1	none
COc1ccc(S(=O)(=O)Nc2ccc3c(c2)n(C)c(=O)n3C)cc1	none
O=C(NNC(=O)c1ccc([N+](=O)[O-])cc1Cl)c1cccc([N+](=O)[O-])c1	none
Oc1ccc(Br)cc1C1CC(c2cccc(Br)c2)=NC(c2ccc(F)c(Br)c2)N1 (centres undefined)	TEAD-YAP inh 32
COc1ccc(N2C(=O)/C(=C\C=C\c3ccco3)C(=O)NC2=S)cc1	MITF inh 77
O=C(NN1C(=O)CCC1=O)c1cccc([N+](=O)[O-])c1	none
CCC(CO)Nc1ccc2ncc(-c3ccco3)n2n1 (centres undefined)	TEAD-YAP inh 33
CCC(=O)c1ccc(OCC(O)CN(CCO)CCO)cc1 (centres undefined)	none
N[C@H]1CC[C@@H](C(=O)Nc2ccc3cnccc3c2)C1	TEAD-YAP inh 36
C=CCN1C(=O)/C(=C\c2ccc(O)c([N+](=O)[O-])c2)C(=O)NC1=S	none
CC1CCN(C(=O)c2cc3c(s2)-c2ccccc2OC3)CC1	none
CCn1c(-c2ccc(Cl)cc2)csc1=Nc1cc(OC)c(Cl)cc1OC	TEAD-YAP inh 35
O=S(=O)(NCc1cccnc1)c1cccc(Cl)c1Cl	none
Cn1c(=O)c2c(nc(CN3CCC(C(N)=O)CC3)n2Cc2ccccc2)n(C)c1=O	none
O=C(NCc1cccnc1)c1sc2cc([N+](=O)[O-])ccc2c1Cl	none
Cc1ccc(C(=O)[C@@H]2[C@@H](c3ccsc3)C(C#N)(C#N)[C@H]3C=Cc4ccccc4N23)cc1	none
COCCNc1nccn2c(-c3cncc(OC)c3)cnc12	none
CC(=O)c1ccc(N=Nc2ccc3nonc3c2N)cc1	TEAD-YAP inh 50
CC(C)[C@@H](CO)Nc1ccc2ncc(-c3ccc(CO)cc3)n2n1	TEAD-YAP inh 43
CN1CCN(c2ccc(NC(=O)COc3ccccc3[N+](=O)[O-])cc2)CC1	none
CC(C)NC(=O)CN(C)S(=O)(=O)c1ccc2ccccc2c1	none
COC(=O)/C(N=Nc1ccc(-c2ccccc2)cc1)=C(/O)CCl	TEAD-YAP inh 61
CC(C)CCN1C(=O)c2cccc3c(N)ccc(c23)C1=O	FBW7 act 2.1
O=C(N/N=C/c1ccc(Cl)cc1)c1n[nH]c2c1CCCC2	none
Fc1ccc(-c2cc(NCCCn3ccnc3)nc(-c3ccncc3)n2)cc1	none
CC1(C)Cc2ccccc2C2=C(C(=O)N3CCCCCC3)C(=O)C(=O)N21	none
O=[N+]([O-])c1ccc(CN2CCC(O)CC2)cc1	none
CCc1ccc(OCCNC(=O)c2ccco2)cc1	none
CCc1ccc(/C=N/NC(=O)c2ccoc2C)cc1	none
OCC1CCCN1c1nccc(NCCN2CCOCC2)n1 (centres undefined)	none
COC(=O)C(NC(=O)C(F)(F)F)(c1cccs1)C(F)(F)F (centres undefined)	none
CCOC(=O)c1[nH]c2c(c1C)C(=O)CC(c1ccc(F)cc1)C2 (centres undefined)	FBW7 act 2.3, TEAD-YAP inh 49
O=C(Nc1ccc2oc(-c3ccc4ccccc4c3)nc2c1)c1cccc(Cl)c1Cl	FBW7 act 1.9
COc1cccc(-c2cc3nc(C4CCCNC4)cc(N)n3n2)c1 (centres undefined)	TEAD-YAP inh 37
CCCNc1nc(-c2ccc(OC)nc2)nc2c1ncn2-c1ccsc1	TEAD-YAP inh 51
Cc1ccc2nc(-c3ccccc3Cl)cn2c1	TEAD-YAP inh 93
Cc1cccc(N(CC(=O)NCc2ccccc2)C(=O)CCC(=O)Nc2ccccn2)c1	FBW7 act 1.9
O=C(c1ccccc1Cl)N1CCN(c2ccc(-c3cccs3)nn2)CC1	none
Cc1ccc(CS(=O)(=O)CC2Nc3ccc(C(=O)N4CCN(c5cccc(C(F)(F)F)c5)CC4)cc3NC2=O)cc1 (centres undefined)	none
